Records with an inconclusive call do not appear. Activity calls are given as the source filed them. The calls were made as follows: active = hit-call score of the fitted dose curve at least 0.9, where 1 is the maximum; inconclusive = response in the unintended direction; inactive = score below 0.9.

Test [1] deals with human Vascular Endothelial Growth Factor Receptor 1 (VEGFR1), FLT1 (gene 2321) (UniProt P17948). The experiment in a line: NVS_ENZ_hVEGFR1: NovaScreen (NVS) Enzymatic Assay for human Vascular Endothelial Growth Factor Receptor 1 (VEGFR1) (AID 2283226). A digest of the protocol:
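Kinase activity of recombinant human VEGFR1 was read by fluorescence after electrophoretic separation of product from substrate, 1 h post-dosing; initial duplicate single-point testing at 25 uM, followed by concentration-series follow-up, with DMSO as baseline.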

For test [2], the target named is human Vascular Endothelial Growth Factor Receptor 3 (VEGFR3), FLT4 (gene 2324) (UniProt P35916). The experiment in a line: NVS_ENZ_hVEGFR3: NovaScreen (NVS) Enzymatic Assay for human Vascular Endothelial Growth Factor Receptor 3 (VEGFR3) (AID 2283229). A digest of the protocol:
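Chemicals first run in duplicate at 25 uM, with actives re-tested in concentration series to a top of 50 uM. Recombinant VEGFR3 activity measured after 1 h via fluorescence with mobility-shift product separation; inhibition fitted relative to DMSO.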

Test [3] deals with human Vascular Endothelial Growth Factor Receptor 2 (VEGFR2), KDR (gene 3791) (UniProt P35968). The experiment in a line: NVS_ENZ_hVEGFR2: NovaScreen (NVS) Enzymatic Assay for human Vascular Endothelial Growth Factor Receptor 2 (VEGFR2) (AID 2283230). Summed up:
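Cell-free recombinant VEGFR2 kinase, fluorescent substrate with electrophoretic mobility-shift separation; read 1 h after dosing. Screened at 25 uM in duplicate, hits to concentration-response up to 50 uM; loss-of-signal versus DMSO.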

The target in test [4] is human Sirtuin 3 (SIRT3), SIRT3 (gene 23410) (UniProt Q9NTG7). Description: NVS_ENZ_hSIRT3: NovaScreen (NVS) Enzymatic Assay for human Sirtuin 3 (SIRT3) (AID 2283222). Summed up: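 Cell-free enzyme assay with recombinant protein and fluorescent substrate, product separated by electrophoretic mobility shift; read 1 hour after dosing. Screened in duplicate at 25 uM, then singleton concentration-response up to 50 uM; loss of signal versus DMSO.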

Test [5] addresses rabbit Imidazoline 2 Central (I2C), CKB (gene 100009085) (UniProt P00567). The experiment in a line: NVS_ENZ_rabI2C: NovaScreen (NVS) Enzymatic Assay for rabbit Imidazoline 2 Central (I2C) (AID 2283228). A digest of the protocol: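 Rabbit brain membranes, cell-free; readout by filter-based scintillation counting 1.5 hours after dosing, loss of signal vs DMSO. Initial duplicate test at 25 uM, then concentration-response with 50 uM top concentration.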

For test [6], the target named is sheep Cyclooxygenase-2 (Cox2), PTGS2 (gene 443460) (UniProt P79208). The experiment in a line: NVS_ENZ_oCOX2: NovaScreen (NVS) Enzymatic Assay for sheep Cyclooxygenase-2 (Cox2) (AID 2283231). A digest of the protocol: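 Compounds were first run at 25 uM in duplicate against tissue-extracted ovine COX-2; those passing a preset inhibition threshold went to singleton concentration-response testing with a 50 uM maximum. Read-out: absorbance at 0.66 hour.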

The target in test [7] is rat Catechol-O-Methyl Transferase (COMT), Comt (gene 24267) (UniProt P22734). The experiment in a line: NVS_ENZ_rCOMT: NovaScreen (NVS) Enzymatic Assay for rat Catechol-O-Methyl Transferase (COMT) (AID 2283235). The procedure: NVS_ENZ_rCOMT is a biochemical, single-readout assay that uses extracted gene-proteins from Rat dorsal striatum in a tissue-based cell-free assay. Measurements were taken 0 hour after chemical dosing in a 96-well plate.NVS_ENZ_rCOMT is one of one assay component(s) measured or calculated from the NVS_ENZ_rCOMT assay. It is designed to make measurements of enzyme activity, a form of enzyme reporter, as detected with absorbance signals by HPLC and Spectrophotometry technology.Data from the assay component NVS_ENZ_rCOMT was analyzed into 1 assay endpoint. This assay endpoint, NVS_ENZ_rCOMT, was analyzed in the positive analysis fitting direction relative to DMSO as the negative control and baseline of activity. Using a type of enzyme reporter, loss-of-signal activity can be used to understand changes in the enzymatic activity as they relate to the gene Comt. Furthermore, this assay endpoint can be referred to as a primary readout, because this assay has produced multiple assay endpoints where this one serves a enzymatic activity function. To generalize the intended target to other relatable targets, this assay endpoint is annotated to the methyltransferase intended target family, where the subfamily is o-methyltransferase. […]

Test [8] addresses human Sirtuin 1 (SIRT1), SIRT1 (gene 23411) (UniProt Q96EB6). Description: NVS_ENZ_hSIRT1: NovaScreen (NVS) Enzymatic Assay for human Sirtuin 1 (SIRT1) (AID 2283219). A digest of the protocol:
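Cell-free recombinant SIRT1 with a fluorescent substrate; substrate and product separated by electrophoretic mobility shift and read by fluorescence intensity, 1 h after dosing. Primary screen at 25 uM in duplicate; hits re-run in concentration-response up to 50 uM, relative to DMSO.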

The target in test [9] is human SRC Proto-Oncogene, Non-receptor Tyrosine Kinase (SRC), SRC (gene 6714) (UniProt P12931). Description: NVS_ENZ_hSRC: NovaScreen (NVS) Enzymatic Assay for human SRC Proto-Oncogene, Non-receptor Tyrosine Kinase (SRC) (AID 2283223). Summed up: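 Compounds passing 30% inhibition at 25 uM (duplicate) were titrated to a top concentration of 50 uM. Enzyme activity read by fluorescence with mobility-shift substrate/product separation after 1 h; DMSO baseline.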

Test [10] addresses human Tropomyosin Receptor Kinase A (TRKA), NTRK1 (gene 4914) (UniProt P04629). Description: NVS_ENZ_hTrkA: NovaScreen (NVS) Enzymatic Assay for human Tropomyosin Receptor Kinase A (TRKA) (AID 2283224). Summed up: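 Compounds were screened at 25 uM in duplicate, then concentration series to a 50 uM top for those meeting threshold (e.g. 30% inhibition). Enzyme was recombinant human TrkA, incubated 1 h. Product formation was quantified by fluorescence after mobility-shift separation.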

Chain of human Vascular Endothelial Growth Factor Receptor 2 (VEGFR2), KDR (gene 3791) (P35968 whole entry, looked up): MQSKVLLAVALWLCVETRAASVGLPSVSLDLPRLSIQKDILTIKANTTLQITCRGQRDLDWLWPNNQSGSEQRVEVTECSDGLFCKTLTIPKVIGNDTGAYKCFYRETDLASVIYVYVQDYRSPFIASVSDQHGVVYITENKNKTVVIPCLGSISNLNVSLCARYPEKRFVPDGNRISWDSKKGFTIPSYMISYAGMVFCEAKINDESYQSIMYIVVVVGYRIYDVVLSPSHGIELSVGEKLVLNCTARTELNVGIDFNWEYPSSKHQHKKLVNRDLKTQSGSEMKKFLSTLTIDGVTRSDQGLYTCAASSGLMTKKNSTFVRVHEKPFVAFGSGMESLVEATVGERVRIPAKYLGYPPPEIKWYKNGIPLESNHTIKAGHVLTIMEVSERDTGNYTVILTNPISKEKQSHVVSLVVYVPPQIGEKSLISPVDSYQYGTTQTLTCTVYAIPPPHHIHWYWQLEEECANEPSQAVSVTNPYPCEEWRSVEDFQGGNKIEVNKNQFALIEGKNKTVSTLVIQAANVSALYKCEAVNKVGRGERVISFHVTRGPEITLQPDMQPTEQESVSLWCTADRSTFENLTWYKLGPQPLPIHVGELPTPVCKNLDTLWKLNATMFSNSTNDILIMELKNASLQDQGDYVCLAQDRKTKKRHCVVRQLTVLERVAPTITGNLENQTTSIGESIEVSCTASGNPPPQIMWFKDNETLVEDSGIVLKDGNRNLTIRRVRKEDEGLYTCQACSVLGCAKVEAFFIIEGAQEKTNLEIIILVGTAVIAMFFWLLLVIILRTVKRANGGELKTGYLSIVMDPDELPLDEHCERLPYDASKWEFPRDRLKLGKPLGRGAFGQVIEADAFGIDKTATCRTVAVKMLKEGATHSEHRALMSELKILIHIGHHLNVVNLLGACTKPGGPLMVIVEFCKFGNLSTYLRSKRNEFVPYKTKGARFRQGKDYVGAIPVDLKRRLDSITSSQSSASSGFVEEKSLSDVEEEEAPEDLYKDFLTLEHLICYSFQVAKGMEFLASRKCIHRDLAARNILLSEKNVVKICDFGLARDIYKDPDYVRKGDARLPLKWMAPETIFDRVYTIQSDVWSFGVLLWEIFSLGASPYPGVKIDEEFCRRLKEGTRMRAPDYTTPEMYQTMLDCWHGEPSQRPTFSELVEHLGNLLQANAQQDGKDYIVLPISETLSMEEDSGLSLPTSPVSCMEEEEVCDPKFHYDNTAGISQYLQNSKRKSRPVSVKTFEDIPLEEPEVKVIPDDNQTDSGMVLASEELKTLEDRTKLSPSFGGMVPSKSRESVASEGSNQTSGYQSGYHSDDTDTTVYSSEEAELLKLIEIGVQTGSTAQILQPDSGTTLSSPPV
Chain of human Sirtuin 1 (SIRT1), SIRT1 (gene 23411) (Q96EB6 whole entry, looked up): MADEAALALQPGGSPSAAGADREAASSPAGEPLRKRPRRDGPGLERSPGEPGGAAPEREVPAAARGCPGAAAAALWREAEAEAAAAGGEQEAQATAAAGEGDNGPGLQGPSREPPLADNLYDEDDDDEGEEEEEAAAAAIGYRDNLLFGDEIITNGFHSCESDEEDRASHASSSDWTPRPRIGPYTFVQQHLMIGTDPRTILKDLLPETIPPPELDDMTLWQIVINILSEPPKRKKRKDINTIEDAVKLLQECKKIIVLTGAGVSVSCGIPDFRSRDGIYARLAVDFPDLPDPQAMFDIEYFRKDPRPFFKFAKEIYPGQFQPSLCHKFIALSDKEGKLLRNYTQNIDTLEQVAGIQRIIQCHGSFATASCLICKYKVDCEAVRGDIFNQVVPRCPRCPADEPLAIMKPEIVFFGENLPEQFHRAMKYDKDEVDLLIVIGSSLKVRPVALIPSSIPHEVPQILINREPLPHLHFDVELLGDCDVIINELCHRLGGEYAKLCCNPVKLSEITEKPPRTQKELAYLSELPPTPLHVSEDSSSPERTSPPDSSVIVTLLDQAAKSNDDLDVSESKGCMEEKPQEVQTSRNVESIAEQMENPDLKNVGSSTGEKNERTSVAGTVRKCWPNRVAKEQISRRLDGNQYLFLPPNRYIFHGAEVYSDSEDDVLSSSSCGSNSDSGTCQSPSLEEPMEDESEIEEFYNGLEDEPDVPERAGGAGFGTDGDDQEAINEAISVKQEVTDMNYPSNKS
Chain of rabbit Imidazoline 2 Central (I2C), CKB (gene 100009085) (P00567 whole entry, looked up): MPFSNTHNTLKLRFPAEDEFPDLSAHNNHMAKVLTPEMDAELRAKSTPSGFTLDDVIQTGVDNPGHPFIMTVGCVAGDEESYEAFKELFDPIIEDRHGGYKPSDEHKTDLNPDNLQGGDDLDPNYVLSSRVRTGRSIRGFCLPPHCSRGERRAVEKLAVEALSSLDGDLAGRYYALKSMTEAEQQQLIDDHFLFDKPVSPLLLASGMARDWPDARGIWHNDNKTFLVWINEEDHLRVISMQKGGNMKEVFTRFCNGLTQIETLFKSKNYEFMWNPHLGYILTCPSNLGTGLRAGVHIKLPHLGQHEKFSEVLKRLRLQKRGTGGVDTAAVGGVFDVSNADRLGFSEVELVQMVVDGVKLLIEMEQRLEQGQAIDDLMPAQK
Chain of human Sirtuin 3 (SIRT3), SIRT3 (gene 23410) (Q9NTG7 whole entry, looked up): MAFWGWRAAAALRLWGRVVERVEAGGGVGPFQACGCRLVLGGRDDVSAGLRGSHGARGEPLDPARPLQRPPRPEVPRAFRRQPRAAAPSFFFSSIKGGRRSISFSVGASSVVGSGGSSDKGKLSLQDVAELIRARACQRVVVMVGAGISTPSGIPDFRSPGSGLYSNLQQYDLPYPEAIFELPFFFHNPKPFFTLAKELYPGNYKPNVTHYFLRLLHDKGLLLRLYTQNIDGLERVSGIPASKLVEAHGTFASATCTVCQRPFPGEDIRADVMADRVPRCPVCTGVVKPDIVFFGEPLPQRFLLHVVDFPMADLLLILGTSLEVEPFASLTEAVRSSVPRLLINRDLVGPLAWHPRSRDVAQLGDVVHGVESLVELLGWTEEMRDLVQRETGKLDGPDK
Chain of sheep Cyclooxygenase-2 (Cox2), PTGS2 (gene 443460) (P79208 whole entry, looked up): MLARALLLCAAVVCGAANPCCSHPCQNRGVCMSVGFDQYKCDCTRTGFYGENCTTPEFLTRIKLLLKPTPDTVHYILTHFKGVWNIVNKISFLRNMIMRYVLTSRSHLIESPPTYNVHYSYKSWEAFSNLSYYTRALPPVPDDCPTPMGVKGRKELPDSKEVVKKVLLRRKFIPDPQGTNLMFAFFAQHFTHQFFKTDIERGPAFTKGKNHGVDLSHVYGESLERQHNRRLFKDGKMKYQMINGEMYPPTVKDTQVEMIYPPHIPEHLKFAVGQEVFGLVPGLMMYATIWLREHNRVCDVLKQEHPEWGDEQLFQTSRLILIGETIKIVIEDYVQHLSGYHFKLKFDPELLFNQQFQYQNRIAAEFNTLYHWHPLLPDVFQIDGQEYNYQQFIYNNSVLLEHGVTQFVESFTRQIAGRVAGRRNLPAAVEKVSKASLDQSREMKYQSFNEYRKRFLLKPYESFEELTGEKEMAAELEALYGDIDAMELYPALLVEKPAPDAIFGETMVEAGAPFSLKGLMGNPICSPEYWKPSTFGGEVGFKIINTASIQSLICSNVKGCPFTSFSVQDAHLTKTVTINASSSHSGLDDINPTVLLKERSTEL
Chain of human Vascular Endothelial Growth Factor Receptor 3 (VEGFR3), FLT4 (gene 2324) (P35916 whole entry, looked up): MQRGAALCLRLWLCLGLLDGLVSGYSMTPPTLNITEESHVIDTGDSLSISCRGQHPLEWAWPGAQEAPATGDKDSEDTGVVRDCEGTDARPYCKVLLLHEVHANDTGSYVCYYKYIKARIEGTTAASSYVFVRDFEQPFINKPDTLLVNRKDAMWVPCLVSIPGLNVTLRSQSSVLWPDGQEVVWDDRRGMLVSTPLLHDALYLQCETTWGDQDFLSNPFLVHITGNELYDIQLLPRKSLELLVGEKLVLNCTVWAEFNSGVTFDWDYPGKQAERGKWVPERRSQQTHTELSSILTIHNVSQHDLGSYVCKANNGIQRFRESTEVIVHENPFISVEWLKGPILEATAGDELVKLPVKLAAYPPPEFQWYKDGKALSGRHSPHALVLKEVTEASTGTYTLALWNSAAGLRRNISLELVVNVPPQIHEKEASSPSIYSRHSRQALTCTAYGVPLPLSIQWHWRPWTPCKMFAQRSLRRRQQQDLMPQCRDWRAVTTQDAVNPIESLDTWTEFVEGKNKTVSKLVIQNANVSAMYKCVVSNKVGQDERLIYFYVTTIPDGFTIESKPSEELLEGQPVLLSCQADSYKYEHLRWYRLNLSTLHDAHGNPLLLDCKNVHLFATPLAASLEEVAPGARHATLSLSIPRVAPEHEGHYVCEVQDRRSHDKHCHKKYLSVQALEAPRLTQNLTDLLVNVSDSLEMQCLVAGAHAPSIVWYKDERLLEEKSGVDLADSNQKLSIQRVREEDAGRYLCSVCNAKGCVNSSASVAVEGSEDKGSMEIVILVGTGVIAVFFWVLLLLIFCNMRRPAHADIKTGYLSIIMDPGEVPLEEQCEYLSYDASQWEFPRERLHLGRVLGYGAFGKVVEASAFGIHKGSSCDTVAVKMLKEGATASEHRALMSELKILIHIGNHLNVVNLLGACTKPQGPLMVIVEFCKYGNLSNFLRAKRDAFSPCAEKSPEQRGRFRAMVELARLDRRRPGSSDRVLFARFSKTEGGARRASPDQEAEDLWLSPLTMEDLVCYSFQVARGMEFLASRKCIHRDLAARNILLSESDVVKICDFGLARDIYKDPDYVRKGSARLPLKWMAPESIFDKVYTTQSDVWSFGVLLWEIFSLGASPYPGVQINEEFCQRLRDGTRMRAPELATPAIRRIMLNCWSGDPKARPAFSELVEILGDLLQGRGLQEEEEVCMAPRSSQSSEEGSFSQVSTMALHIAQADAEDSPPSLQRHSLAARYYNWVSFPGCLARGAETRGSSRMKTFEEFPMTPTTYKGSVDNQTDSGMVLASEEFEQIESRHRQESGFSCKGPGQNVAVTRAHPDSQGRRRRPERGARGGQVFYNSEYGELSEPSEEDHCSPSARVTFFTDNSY

`O=C(O)c1cc(N=Nc2ccc(S(=O)(=O)Nc3ccccn3)cc2)ccc1O`: the result in test [1], in test [2] and in test [3] was inactive.
As to `COc1cccc(-c2ccc(/C=C\CN3CCCCCC3)cc2Cl)c1`, the AC50 in test [4] was 3.06 µM (active); in test [5] it was 22.6 µM (active). Besides, the result in test [3] was inactive.
`CCOc1cccc(-n2cc(C(=O)N3CCN(c4cc(C(=O)O)c5ccccc5c4)CC3)nc2-c2ccc(C)cc2)c1`: in test [3], the molecule was called inactive. In addition, in test [6], the AC50 was 6.87 µM (active).
Turning to `O=C(OC[C@H]1O[C@@H](OC(=O)c2cc(O)c(O)c(OC(=O)c3cc(O)c(O)c(O)c3)c2)[C@H](OC(=O)c2cc(O)c(O)c(OC(=O)c3cc(O)c(O)c(O)c3)c2)[C@@H](OC(=O)c2cc(O)c(O)c(OC(=O)c3cc(O)c(O)c(O)c3)c2)[C@@H]1OC(=O)c1cc(O)c(O)c(OC(=O)c2cc(O)c(O)c(O)c2)c1)c1cc(O)c(O)c(OC(=O)c2cc(O)c(O)c(O)c2)c1`, the AC50 was 2.87 µM (active) in [6] and 0.371 µM (active) in test [7].
For the molecule `Nc1cccc(N)c1`, in test [8], the outcome was inactive.
Consider `CN(C)c1ccc(N=NS(=O)(=O)O)cc1`, for which the outcome in test [1], in test [2] and in test [3] was inactive. Also, the AC50 in [5] was 23.8 µM (active).
For `CC[C@H](C)C(=O)O[C@H]1C[C@@H](C)C=C2C=C[C@H](C)[C@H](CC[C@@H]3C[C@@H](O)CC(=O)O3)[C@H]21`, the molecule was classed as inactive in [4], in test [1], in test [2] and in [3]. Further, in test [6], the AC50 is 8.83 µM (active).
`C=CC(=C)CCC=C(C)C`: the molecule was called inactive in [3].
Turning to `Cn1c(=O)cc(Oc2ccc(F)cc2F)c2cnc(NCC(C)(C)O)nc21`, the AC50 in [1] was 29.9 µM (active). The molecule was called inactive in test [3].
For `CCOC(=O)c1ccc(C2CCC(NC[C@H](O)COc3ccc(O)c(NS(C)(=O)=O)c3)CC2)cc1` (stereo not given in full), the AC50 in [5] was 23.4 µM (active); in test [6], 8.48 µM (active).
Consider `Nc1ccc(Nc2ccccc2)cc1`, for which the AC50 in [5] was 4.76 µM (active).
As for `CCCCCCc1ccc(O)cc1O`, the AC50 in test [6] was 11 µM (active).
`CCOCCOCCOCCO`: the molecule was called inactive in test [3].
Take `CC(C)CCO`: the molecule was classed as inactive in [7].
For the molecule `CCC(C)(C)C(=O)O[C@H]1C[C@@H](C)C=C2C=C[C@H](C)[C@H](CC[C@@H]3C[C@@H](O)CC(=O)O3)[C@H]21`, the molecule was classed as inactive in test [3].
Regarding `COc1ccc(-n2nc(C(F)F)cc2-c2ccc(S(C)=O)cc2)cc1` (stereo not given), in [6], the AC50 was 0.478 µM (active).
Turning to `COC(=O)c1c(Cl)c(Cl)c(C(=O)OC)c(Cl)c1Cl`, the molecule was classed as inactive in test [2].
Regarding `CC1(C)C(=O)N(Br)C(=O)N1Br`, the call in test [4] was inactive.
As to `CC(=O)c1ccc2c(c1)[C@H](NC(=O)c1ccc(F)cc1)[C@@H](O)C(C)(C)O2`, in test [6], the AC50 is 11.3 µM (active).
On to `CCOC(=O)COc1ccc2c(c1)CC(NCC(O)c1cccc(Cl)c1)CC2` (stereo not given), for which, in [3], the call was inactive.
For the molecule `CNCc1ccc(NC(=O)c2c[nH]c3c2C(=O)CCC3)cc1`, in test [8], the call was inactive.
Turning to `COc1ccc2sc(C(=O)Nc3nnn[nH]3)c(OC(C)C)c2c1`, the result in test [3] was inactive.
With `Cc1ccc(N)cc1O`, the result in test [8], in test [1], in test [2] and in test [3] was inactive.
As for `Clc1nc(Cl)c(Cl)c(Cl)c1Cl`, the result in test [9] was inactive.
As for `Fc1ccccc1[C@@H](F)COC1CCC(Nc2ncnc3[nH]ncc23)CC1` (stereo not given in full), the molecule was called inactive in test [5]. In addition, the AC50 in test [3] is 0.213 µM (active).
Turning to `CC(O)CN(CCN(CC(C)O)CC(C)O)CC(C)O` (stereo not given), the result in test [2] was inactive.
For the molecule `COCCOc1cc2cc(C(=O)NC3CCN(C(C)C)CC3)n(CC(=O)Nc3ccc(Cl)cn3)c2cn1`, in test [9], the molecule was classed as inactive.
Take `On1ccccc1=S`: in test [3], the outcome was inactive.
For `Cc1[nH]cnc1C[C@H]1CCc2c(C)c3ccccc3n2C1=O`, the outcome in [4] and in test [5] was inactive.
`Oc1ccc2c(c1)-c1ccccc1C2`: the molecule was classed as inactive in test [8].
Take `CCN(C(=O)c1cc(C)cc(OC[C@H](C)Nc2ccncc2)c1)C(C)C`: the result in test [5] was inactive.
As for `CC(C)c1cccc(C(C)C)c1N1C(=O)c2ccc(O)cc2C1=O`, the outcome in [1] and in test [2] was inactive. For the same molecule, in test [6], the AC50 is 4.32 µM (active).
Turning to `CCCCCCCCCCCCCCCO`, the molecule was called inactive in [3].
For the molecule `Cc1ccc(C)c(O)c1`, in test [6], the molecule was classed as inactive.
For the molecule `C[C@](N)(Cc1ccc(O)c(O)c1)C(=O)O`, the AC50 in test [6] was 6.83 µM (active).
In the case of `CC[C@H]1CC[C@H](NCc2cc3c(cc2OC)[C@H]2C[C@H]2C(=O)N3C)[C@H](c2ccccc2)N1`, in test [5], the AC50 is 10.4 µM (active).
As to `O=C(O)c1cccc(Oc2ccccc2)c1`, the call in test [8], in test [10] and in test [2] was inactive.
As for `CC(=O)OCCC(C)C`, the molecule was classed as inactive in test [10].
With `O=c1[nH]c2ccc(S(=O)CCN3CCC(Cc4ccc(F)cc4)CC3)cc2o1` (stereo not given), the AC50 in test [5] is 6.76 µM (active).
On to `CC(C)=CCC/C(C)=C\CO`, for which the call in test [3] was inactive. Also, the AC50 in [6] was 4.26 µM (active).

The values above are taken from PubChem BioAssay (EPA / NIEHS).
